The list is not random: actives were taken first. Their share in the collection is about 7.2%.
HEK293 tox: HEK 293 cell cytotoxicity | HEK 293 viability, ATP luminescence (CellTiter-Glo), 48-72 h | Potency, µM (highest dose often 115 µM), without a hit: at the highest dose activity change, negative = cytotoxicity, actives largely listed as inhibitors | 6.6% of 94,000 active; further: nearly all actives have a fitted effect of over 60% in size
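ATP-coupled CellTiter-Glo luminescence served as viability read-out, recorded 10 min after reagent addition at room temperature. HEK 293 cells, 250 cells/well, had been incubated with pintool-transferred compound for 48 or 72 hr at 37 degree Celsius.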
SNCA expr inh: inhibitors of alpha-synuclein (SNCA) gene expression; HEK-293 SNCA-luciferase knock-in, luminescence, 24 h; Potency, µM (highest dose often 57.2 µM), for inactives: at the highest dose activity change, negative = inhibition, usual class: inhibitors; 0.17% of 140,000 active; AID 1671194;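 further: plate controls were DMSO cells for no effect and cell-free wells for full effect; nearly all actives have a fitted effect of over 45% in size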
Luciferase inh: blocks purified firefly luciferase enzyme activity; Potency, µM (highest dose often 115 µM), actives largely listed as inhibitors; purified P. pyralis luciferase, luminescence, biochemical; 2.5% of 76,000 active; further: nearly all actives have a fitted effect of over 65% in size
Target sequence (P08659 whole entry, looked up): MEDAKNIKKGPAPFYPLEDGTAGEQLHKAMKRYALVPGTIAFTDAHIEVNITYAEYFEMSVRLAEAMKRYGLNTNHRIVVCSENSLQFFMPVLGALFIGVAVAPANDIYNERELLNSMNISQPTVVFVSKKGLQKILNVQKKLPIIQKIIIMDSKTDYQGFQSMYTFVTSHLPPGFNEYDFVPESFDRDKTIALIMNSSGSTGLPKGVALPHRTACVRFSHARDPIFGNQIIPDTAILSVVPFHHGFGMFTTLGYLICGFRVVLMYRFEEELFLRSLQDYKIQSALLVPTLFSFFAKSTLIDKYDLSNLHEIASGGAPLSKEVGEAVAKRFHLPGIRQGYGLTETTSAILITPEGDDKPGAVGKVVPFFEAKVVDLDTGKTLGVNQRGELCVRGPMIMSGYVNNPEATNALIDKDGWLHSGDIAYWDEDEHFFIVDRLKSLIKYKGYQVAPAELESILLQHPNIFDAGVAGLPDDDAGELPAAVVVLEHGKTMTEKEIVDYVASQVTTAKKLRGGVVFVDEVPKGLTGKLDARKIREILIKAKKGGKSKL
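FLuc 10nM, D-luciferin 10uM, ATP 10uM, Mg acetate 10mM, Tris acetate pH 7.5, Tween/BSA; cpd qHTS; enzyme added last; CCD luminescence.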
hNpr1 antagonist: antagonists of human natriuretic peptide receptor Npr1. P16066. HEK293 hNpr1 GloSensor cGMP, ANP-stimulated luminescence. Potency, µM (titrated, usually from 46.3 µM), for inactives: top-dose activity change, negative = inhibition, actives largely listed as inhibitors. 1.6% of 76,000 active. AID 1347048; calls by dose curve; further: nearly all actives have a fitted effect of over 60% in size
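Compound pre-incubated 30 min at room temperature on GloSensor-loaded HEK293 cells stably carrying hNpr1 and the pGS-40F cGMP biosensor. Stimulation uses hNppA at 0.1 nM final; luminescence is taken at baseline and 20 min post-agonist.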
3T3 cytotox: NIH 3T3 cell cytotoxicity. NIH 3T3 viability, CellTiter-Glo ATP luminescence, 48-72 h. Potency, µM (highest dose often 96.7 µM), for inactives: at the top dose activity change, negative = cytotoxicity, most hits filed as inhibitors. 4.3% of 94,000 active; further: nearly all actives have a fitted effect of over 55% in size
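Mouse fibroblast NIH 3T3 cells, 400 per well, received compound via pintool and were incubated for 48 or 72 hr prior to CellTiter-Glo ATP luminescence measurement.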
SNCA viab count: reduces viability of HEK-293 SNCA reporter cells. Potency, µM (series often up to 57.1 µM), without a hit: at the highest dose activity change, negative = cytotoxicity, hits mostly cytotoxic. HEK-293-SNCA-luc viability, GF-AFC fluorescence, 24 h. 0.12% of 150,000 active. AID 1671193;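 further: 0% = DMSO-treated cells and -100% = medium-only wells without cells; nearly all actives have a fitted effect of over 30% in size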
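Cytotoxicity counterscreen: after 24 h compound treatment of genome-edited SNCA-luciferase HEK-293 cells, live-cell protease substrate GF-AFC read by fluorescence after 30 min; activity scaled between DMSO (0%) and medium-only (-100%), curves Hill-fitted.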
* hit, by the source's call; i = inactive; ? = inconclusive; · = no result given; [ ] = remark or other dose. Unless noted, the call rests on the fitted dose curve; in most records, active means well fitted curve in the direction sought with a large enough effect; inconclusive means small, poorly fitted or top-dose-only effect, or another doubt; inactive means no such curve, though single readings can be large; an effect the other way counts as inactive or inconclusive. Unless noted, on the % scale 0 is the no-effect control and ±100 the full control effect; potency means the concentration at half of the fitted maximal effect.

SMILES	HEK293 tox	SNCA expr inh	Luciferase inh	hNpr1 antagonist	3T3 cytotox	SNCA viab count
O=C(CC1CCOCC1)NCc1ccc(OC(F)(F)F)cc1	?	-8%	i	0%	-7%	0%[12.5 µM]
CCc1ccc(NC(=O)N2CCCC(c3noc(COc4ccccc4F)n3)C2)cc1 (stereo unspecified)	?	63%	2.2µM*	?	?	-13%
COC(=O)N(C)Cc1cccc(N2CCN(C(C)c3ccccc3)CC2)c1 (stereo unspecified)	45µM*	·	·	·	?	·
CNC(=O)[C@@H]1[C@@H](O)C(=O)N(C)C12CCN(C(=O)Cc1cccs1)CC2	-3%	·	·	·	?	·
CCn1cc(-c2ccc(C)cc2)cc1C(=O)NC(C)c1ccccn1 (stereo unspecified)	40µM*	0%	i	-7%	?	2%
CCOc1ccc(CN2C[C@@H](NC(=O)c3cccnc3)C[C@H]2CO)cc1	-21%	-7%	i	4%	-19%	-4%
Cc1cc2c(-c3cccnc3)nc(-c3c(C)noc3C)cc2[nH]1	?	75%[87.6 µM]	i	6%[70.6 µM]	?	-22%[87.6 µM]
COC(=O)CNC(=O)C1CCN(C(=O)c2ccc(-c3cccs3)cc2)CC1	-13%	·	·	·	-28%	·
CCOc1ccccc1C(=O)NC1CCN(c2cc(-c3ccc(OC)cc3)[nH]n2)C1 (stereo unspecified)	?	12%	i	-19%	35µM*	-20%
Cc1ncc(S(C)(=O)=O)c(N2CC(N3CCCCC3C)C2)n1 (stereo unspecified)	0%	-12%	i	-1%	-1%	14%
O=C1NC(=NC2CCCCC2)C2(CCCN(CC3CC3)C2)N1c1cc(F)cc(F)c1 (stereo unspecified)	10µM*	-40%	·	·	32µM*	-17%
CNC(=O)[C@@H]1CN(C(=O)c2ccn(C)n2)C[C@H]1COC	i	-6%	i	-2%	i	4%
CC(=O)N1C[C@@H](F)[C@@H](OCc2nc3ccc(C(F)(F)F)cc3[nH]2)C1	-5%[172 µM]	-7%[87.6 µM]	i	1%[70.6 µM]	-11%[138 µM]	-2%[87.6 µM]
CC(C)n1cc(CN2CCCC2C(=O)Nc2cccc(-n3cccn3)c2)cn1 (stereo unspecified)	-1%	4%	i	-2%	-2%	-8%
Cc1ccc(OC(=O)N2CCC(Oc3ccc4c(cnn4CCC(=O)O)c3)CC2)cc1	-11%[172 µM]	-16%[87.6 µM]	i	4%[70.6 µM]	35µM*	-5%[87.6 µM]
O=C1NCc2ccccc2CC12CCCN(Cc1c[nH]c3ccccc13)C2 (stereo unspecified)	?	48%	·	·	?	-12%
CC(C)(C)CN[C@H]1C[C@@H](Cc2cc(COc3ccccc3)on2)C1(C)C	22µM*	24%[87.6 µM]	i	-12%[70.6 µM]	28µM*	-26%[87.6 µM]
CCC1(N2CCN(C(=O)c3cc(Cl)ccc3OC)CC2)CCN(C(=O)NC)C1 (stereo unspecified)	-9%	105%	?	-6%	-18%	5%
CCCC(CCC)C(=O)Nc1cccc(-c2nc3cccnc3s2)c1C	·	?	·	·	·	3%
O=C(Nc1cccc(C(F)(F)F)c1)O[C@@H]1CO[C@H]2[C@@H]1OC[C@@H]2n1nnnc1SC1CCCC1	?	?	i	?	40µM*	?
O=C(NCc1ccccn1)c1cn2cc(-c3cccc(C(F)(F)F)c3)sc2n1	?	21%	·	·	-14%	11%
O=C(c1ccccc1)N1CCC2(CC1)CCN(CCc1ccccc1)c1ccccc1O2	40µM*	-12%	i	-6%	?	-2%
COc1ccc(Cn2c(=O)c(C(=O)N3CCN([S+](=O)([O-])c4cccc(C(F)(F)F)c4)CC3)nc3cccnc32)cc1	-7%	4%	·	·	-10%	-2%
CCn1nccc1C(=O)N1CCC(c2noc(COc3ccc(F)cc3)n2)C1 (stereo unspecified)	45µM*	-28%	i	-28%	?	0%
COc1ccccc1-c1ccc2c(n1)CN(Cc1ccccc1C)C(=O)CO2	?	-4%[87.6 µM]	i	-10%[70.6 µM]	-17%[138 µM]	-4%[87.6 µM]
SMILES	HEK293 tox	SNCA expr inh	Luciferase inh	hNpr1 antagonist	3T3 cytotox	SNCA viab count
CCOCC1(C)COc2ccc(C(=O)Nc3ccccn3)cc2N1 (stereo unspecified)	?	35%[87.6 µM]	16µM*	?	?	1%[87.6 µM]
CN1C(=O)C2(CCN(C(=O)CCC3CCCCC3)CC2)c2ccccc21	45µM*	-10%	i	-4%	?	-20%
CC(C)CNc1ccc2c(n1)C(C)(C(=O)NC1CCOCC1)CN(Cc1ccccc1)C2 (stereo unspecified)	79µM*	-4%[87.6 µM]	i	2%[70.6 µM]	?	-8%[87.6 µM]
COc1ccc(OC)c(S(=O)(=O)Nc2nc3c(s2)C[C@]2(C)CC[C@@H]4[C@H](OC(=O)[C@H]4C)[C@H]2[C@@H]3C)c1	?	5%	i	0%	?	2%
COc1ccc(-c2ccc(C(=O)NCc3ccccc3)cc2)nn1	-27%[172 µM]	·	·	·	-22%[138 µM]	·
Cc1ccccc1C(=O)N1CCC(N2C(=O)c3c(c(C)nn3-c3ccccc3)C2C(C)C)C1 (stereo unspecified)	40µM*	·	·	·	?	·
CC1=C[C@@H](CN2CCN(c3ccccc3)CC2)[C@H](C(C)C)C[C@H]1Cc1nnc(-c2cncn2C)o1	35µM*	?	i	0%	?	-26%
O=C(Nc1cccc(C(F)(F)F)c1)c1nc2c(o1)CCN(Cc1cccc(F)c1)CC2	50µM*	-37%[87.6 µM]	?	?	?	0%[87.6 µM]
CCOc1ccccc1C1NC(=O)N(CC(=O)Nc2ccc(F)cc2)C2=C1C(=O)OC2 (stereo unspecified)	-18%	0%	i	-12%	?	1%
Cc1ccc(NC(=O)c2ccc3c(c2)N(C)C2CCCCCN2C3=O)cc1C (stereo unspecified)	45µM*	97%	?	?	?	9%[12.5 µM]
CCn1nc(CC(C)C)cc1C(=O)N1CCN(CCn2cccc2)CC1	?	7%	i	-2%	?	0%
COCCCNC(=O)C1CCN(C(=O)c2nnn3c2COC(c2ccc(C)cc2)C3)CC1 (stereo unspecified)	-5%	49%	40µM*	-2%	i	10%
FC(F)(F)c1cccc(Nc2ncc(-c3cccnc3)c3c2OCC3)c1	?	-12%[87.6 µM]	i	-16%[70.6 µM]	?	-24%[87.6 µM]
COc1ccc(NC(=O)Cn2c(N3CCN(c4ccccc4)CC3)nc(C)cc2=O)cc1Cl	?	-11%	i	-15%	?	3%
CCn1c2ccccc2c2cc(C(=O)N3CCCCCCNC(=O)CC3)ccc21	?	-1%	i	-6%	?	-4%
Cc1ccc(C2Cn3nnc(C(=O)N4CCC(C(=O)NCCC5=CCCCC5)CC4)c3CO2)cc1 (stereo unspecified)	10%	65%	10µM*	-1%	i	3%

Bioassay records from PubChem.
